Compounds without any hit were thinned out: in the full panel of roughly 83,000, 20% have a hit.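 Growth was measured after 48 h exposure to one concentration of compound in 96-well plates. Values under 10 count as active.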 A number with no mark means an inactive call. Activity calls are given as the source filed them.
How the values were obtained:
Experiment in all cases: NCI-60 one-dose screen, 48 h (100 = growth as untreated, 0 = no growth, -100 = all killed)
Conditions in all cases: 10 µM
[1] = system: HCT-15 colon
[2] = system: HT29 colon
[3] = system: SNB-75 CNS
[4] = system: SNB-19 CNS
[5] = system: U251 CNS
[6] = system: SK-MEL-5 melanoma
[7] = system: UACC-62 melanoma
[8] = system: LOX IMVI melanoma
[9] = system: SK-MEL-28 melanoma
[10] = system: SK-MEL-2 melanoma
[11] = system: EKVX NSCLC
[12] = system: SN12C renal
[13] = system: UO-31 renal
[14] = system: TK-10 renal
[15] = system: ACHN renal
[16] = system: CAKI-1 renal
[17] = system: MOLT-4 leukemia
[18] = system: A498 renal
[19] = system: CCRF-CEM leukemia

SMILES	growth [1]	growth [2]	growth [3]	growth [4]	growth [5]	growth [6]	growth [7]	growth [8]	growth [9]	growth [10]	growth [11]	growth [12]	growth [13]	growth [14]	growth [15]	growth [16]	growth [17]	growth [18] [%]	growth [19]
CCOC(=O)c1sc2ncnc(Nc3ccc(NC(=O)Nc4ccc(Cl)cc4)cc3)c2c1C	33.9%	43%	17.6%	73.7%	26.3%	32.2%	78.8%	44.4%	79.5%	87.2%	74.4%	60.5%	54.9%	89.4%	64.4%	83.9%	66.3%		
COc1ccc(N(C)c2ncnc3occ(C)c23)cc1	11.1%	7.69% (active)	44.8%	27.2%	13.9%	-44.5% (active)	22.9%	17.7%	134%	-4.77% (active)	42.1%	34%	26.5%		29%	-6.13% (active)	-1.42% (active)	68.7	-20.9% (active)
O=C(CCCCNC(=O)c1nc(-c2ccccc2)n(-c2ccccc2)n1)NO	91.3%	73.6%	70.8%	86%	65.9%	62.2%	37.5%	96.9%	75.2%	67.6%	80.7%	77.9%	86.4%	56%	102%		58.1%		
CC(C)C1=C(O)C2=C(C(=O)C1=O)[C@@]1(C)CCCC(C)(C)[C@@H]1CC2	44.2%	99%	78.5%	53.4%	50%	70.1%	80%	56.9%	73.4%		67.1%	81%		81.5%	59.6%	15%	44.2%		41.5%
Cc1c2cnccc2c(C)c2c1c1cc(O)ccc1n2C(C)C	2.12% (active)	25%	0.198% (active)	18.3%	17.8%	-49.3% (active)	-15.7% (active)	-17.2% (active)	6.18% (active)	-14.4% (active)	9.67% (active)		-3.92% (active)	56.2%	-1.61% (active)	15.6%	-4.53% (active)		
COc1ccc(C2CC(c3cc(OC)c(OC)c(OC)c3)=NN2)cc1 (stereo not drawn)	36.2%	29.9%	68.5%	68.3%	26.2%	81.4%	67%	43.9%	113%	87.6%	91.2%	94.5%	62.7%		99%	69%	73.4%	87.4	
Clc1nc2ccccc2cc1Cn1nnc(Cc2ccccc2)n1	65%	71.5%	55.4%	89.9%	76.3%	0.724% (active)	51.7%	53.6%	84.7%	58.8%	36.1%	70.3%	-81% (active)	60.9%	52.2%	40.5%	43.1%		
Cc1c2c(nn1C(=O)c1nn(-c3ccc(Cl)cc3)cc1O)-c1ccccc1CC2	25.1%	30%	46.7%	34.3%	22.3%	24.3%	-6.22% (active)	17.5%	54.7%	0.774% (active)	6.22% (active)	29.2%	10.3%		16.7%	-25.5% (active)	-1.46% (active)	80.5	-7.92% (active)
CCOC(=O)CSc1nc(-c2cc(OC)ccc2OC)cc(-c2ccc(OC)cc2)c1C#N	69.1%	64.2%	97.5%	94.2%	86.7%	80%	71%	85.5%	84.8%	84.3%	74.1%	79.5%	63%	75.7%	76.7%	83.4%	76.6%		
Cn1c2ccccc2c2c3[nH][nH]c(=O)c3c3c4ccccc4[nH]c3c21	19.7%	43.3%	37.2%	32.5%	22.7%	-18.1% (active)	-5.51% (active)	-30.3% (active)	29.3%	10.9%	49%	16.1%	-26.9% (active)	93%	-8.79% (active)	60.2%	5.9% (active)		
COc1ccc2nc(Cl)c(Cn3nnc(Cc4ccccc4)n3)cc2c1	36.5%	27.4%	57.1%	58%	53.2%	-47.2% (active)	35.1%	42.9%	47.5%	49.6%	24.5%	57.3%	14.7%	34.9%	41.5%	43.9%	10.3%		
CN1CCc2c(sc3nc4n(-c5ccc(Cl)cc5)c(=O)[nH]n4c(=O)c23)C1	103%	86.4%	95.2%	109%	98.7%	110%	111%	92.5%	111%	96.5%	101%	107%	89.7%	88.3%	106%	93.1%	99.1%		
CCOc1ccccc1/C=N/N1CCCCCC1	100%	104%	77.2%	108%	103%	94.4%	109%	90.3%	107%	113%	96.7%			104%	104%	85.7%	97.7%		100%
COc1ccc(-c2cc(-c3cc(OC)ccc3OC)nc(N)c2C#N)cc1	51.2%	60.7%	16.3%	48.8%	61.2%	63%	42.3%	58.6%	88.5%	77.1%	70.5%		69.4%	103%	66.1%	90.3%	85%		
COc1ccc([C@H]2[C@H](C(=O)Nc3cccnc3)c3ccccc3C(=O)N2c2ccccc2)cc1	78.1%	81.3%	98.9%	88.4%	74.8%	79.4%	92.3%	92.5%	102%	86.2%	94.5%		99.5%	93%	90.3%	93.7%	77.5%		
CC1=NN(C(=O)c2nn(-c3ccc(Cl)cc3)cc2O)C(=O)C1	34.5%	41.8%	28.7%	59.6%	47.9%	64.9%	41.5%	40.5%	72.1%	60.3%	65.2%	49.5%	34.2%		42%	114%	24.8%	90.1	13.5%
COc1cc2c3c(n([C@H]4CCOC4)c(=O)c2cc1OC)-c1cc2c(cc1C3=O)OCO2	56.1%	40.9%	31.9%	31.2%	11.9%	7.91% (active)	11.3%	4.78% (active)	72%	99.8%	60%	22.9%	10.6%	90%	0.59% (active)	33.5%	17.2%		
Nc1ccc(-c2cccs2)cc1NC(=O)c1ccc(CCCC(=O)Nc2ccc(C3CC3N)cc2)cc1 (stereo not drawn)	87.2%	64.8%	111%	90.8%	7.02% (active)	20%	45.5%	19%	83.1%	69.6%	73.9%	80.3%	75.8%	55.6%	83.5%	88.7%	47%		

SMILES	growth [1]	growth [2]	growth [3]	growth [4]	growth [5]	growth [6]	growth [7]	growth [8]	growth [9]	growth [10]	growth [11]	growth [12]	growth [13]	growth [14]	growth [15]	growth [16]	growth [17]	growth [18] [%]	growth [19]
O=C1c2c(c3c4ccccc4n(CCCCCCN4CCOCC4)c3c3[nH]c4ccccc4c23)C(=O)N1O	16.5%	24.3%	74.9%	97%	-23.2% (active)	23.4%	82.7%	-88.4% (active)	118%	110%	82.4%	75.8%	9.13% (active)	111%	92.6%	96.7%	66.3%		
COc1nc2c(c(=O)n1C)CN(c1ccccc1)C(=O)C(C)N2 (stereo not drawn)	101%	99.9%	77.4%	96.7%	99%	104%	91.7%	91.6%	113%	90.8%	96.4%	92%	78.7%		93.9%	100%	93.7%	115	97.2%
N#Cc1c(-c2ccc(Cl)cc2)cc(-c2cc(O)ccc2O)nc1N	43.8%	87.3%	32.8%	26.5%	-26.5% (active)	-79.9% (active)	-25.6% (active)	-56.2% (active)	18.4%		42.9%	-2.03% (active)	59%	79.6%	8.35% (active)		11.3%		
CC(=O)OC1CC2C(C)(C)CCC[C@]2(C)C2=C1C(O)=C(C(C)C)C(=O)C2=O (stereo partly drawn)	-23.1% (active)	17.2%	-13.3% (active)	21.6%	19.5%	-99.7% (active)	-60.1% (active)	-43% (active)	-42.8% (active)	-2.83% (active)	-15.7% (active)			22.5%	-95.3% (active)	-5.22% (active)	17.4%		26.8%
Cc1c2c[n+](C(C)C)ccc2c(C)c2c1[nH]c1ccccc12	87.7%	21.5%	41%	4.83% (active)	13.6%	-63.4% (active)	10.5%	40.7%	15.7%	12.3%	29.4%	-11.8% (active)		54%	85.7%	96%	14.8%		
COCCn1cc(-c2nc(-c3cccnc3)cs2)c2cc(F)ccc21	76.4%	72.3%	94.4%	97.3%	90.2%	82.9%	89.2%	90.7%	97.2%		90.8%	95.7%	107%	80.4%	101%	103%	79.3%		
O=C1CC(=O)N(C(=O)c2nn(-c3ccc(Cl)cc3)cc2O)N1	36.9%	27.9%	40.9%	48%	39.5%	47%	36.1%	36.8%	136%	53%	29.6%	45.1%	25.6%		38.3%	-7.19% (active)	16.6%	113	5.93% (active)
COc1cc2c3c(n(C4CCNCC4)c(=O)c2cc1OC)-c1cc2c(cc1C3=O)OCO2	-73.8% (active)	-58.3% (active)	-61.7% (active)	-54.8% (active)	-64.3% (active)	-89.3% (active)	-76.6% (active)	-73.1% (active)	-5.66% (active)		-68.4% (active)	-69% (active)	-70.2% (active)	76%	-81.7% (active)	21.4%	-27.1% (active)		
O=C(CCCNC(=O)c1nc(-c2ccccc2)n(-c2ccccc2)n1)NO	104%	90.1%	107%	98.1%	94.6%	104%	102%	97.9%	109%	97.9%	96.8%	101%	94.5%	85.9%	114%	98%	101%		
CCn1c2ccc(O)cc2c2c(C)c3c[n+](C)ccc3c(C)c21	81.2%	55.8%	31%	-3.45% (active)	3.41% (active)	7.6% (active)	16.6%	62.2%	31.8%		73.7%	-32.6% (active)	64.2%	45.6%	60.6%	85.2%	17.8%		
COc1ccc(C(=O)CSc2nc(-c3cc(OC)ccc3OC)cc(-c3ccc(OC)cc3)c2C#N)cc1	92.1%	92.2%	90.1%	99.9%	104%	99.1%	93.7%	91.4%	101%	103%	89.1%	97.6%	86.4%	103%	97.4%	96.3%	96.9%		
COc1cc2c3c(n([C@@H]4CCOC4)c(=O)c2cc1OC)-c1cc2c(cc1C3=O)OCO2	60.5%	42.9%	38%	30.1%	13.4%	14.2%	3.12% (active)	9.49% (active)	73.2%	94%	64.2%	18.3%	5.77% (active)	99.7%	0.739% (active)	23.2%	20.4%		
Cc1ccc(-n2c(C)nn3c(=O)c4c5c(sc4nc23)CN(C)CC5)cc1	101%	86.6%	93.4%	105%	101%	106%	101%	95.1%	106%	95%	95%		83.2%	82.4%	101%	88.5%	97.9%		
CCn1cc(CNc2ccc(C(=O)Nc3ccc4ccccc4c3)cc2)c(C)n1	55.8%	75.7%	71.8%	77.6%	84.5%	-31.5% (active)	60%	62.5%	77.8%	61%	36.5%	85.7%	47.1%	1.78% (active)	69.5%	53.6%	15.5%		
CN1CCc2c(sc3nc4n(-c5ccc(Cl)cc5)cnn4c(=O)c23)C1	104%	91.1%	94.2%	107%	104%	109%	102%	97.6%	116%	118%	87.2%	98.9%	84.1%	116%	109%	97.4%	104%		
CSc1nc2c(c(=O)n1C)CN(Cc1ccccc1)C(=O)CN2	85.7%	110%	76.9%	97.6%	94%	101%	83.6%	92.1%	102%	86.3%	86%	97.7%	78.3%		96.4%	88.6%	92.5%	92.4	80.7%
Fc1ccc2[nH]cc(-c3nc(-c4ccsc4)cs3)c2c1	91.4%	100%	92.2%	109%	93.7%	89.2%	88.5%	86.7%	108%	87.9%	57.1%	92.5%	74.4%	133%	93.6%		78%		
COc1ccc(C(=O)c2cc3c(OC)c(OC)c(OC)cc3[nH]2)cc1	36.1%	14.2%	51.9%	71.9%	59.8%	36.9%	36.7%	56.3%	65.2%	43.7%	98.4%	75.1%	56%		79.4%		50.2%	59.9	42.8%

— PubChem BioAssay (NCI)
